The record followed here is publication PMC7862700, “An all-to-all approach to the identification of sequence-specific readers for epigenetic DNA modifications on cytosine”.

Assay in all cases: DAPPL (digital affinity profiling via proximity ligation, sequencing); 10 mM Tris-HCl pH 7.5, 50 mM NaCl, 1 mM DTT, 4% glycerol, room temperature, 30 min; GST-TFs on glutathione beads, 16-mer random dsDNA library, 0.1% formaldehyde crosslink after washing; high values mean tight binding
Holding throughout (conditions): protein: recombinant; tags: N-terminal GST; dsDNA, one strand shown

The target in one experiment is T1, FLI1 (Homo sapiens, UniProt Q01543 1-452).
T1 sequence: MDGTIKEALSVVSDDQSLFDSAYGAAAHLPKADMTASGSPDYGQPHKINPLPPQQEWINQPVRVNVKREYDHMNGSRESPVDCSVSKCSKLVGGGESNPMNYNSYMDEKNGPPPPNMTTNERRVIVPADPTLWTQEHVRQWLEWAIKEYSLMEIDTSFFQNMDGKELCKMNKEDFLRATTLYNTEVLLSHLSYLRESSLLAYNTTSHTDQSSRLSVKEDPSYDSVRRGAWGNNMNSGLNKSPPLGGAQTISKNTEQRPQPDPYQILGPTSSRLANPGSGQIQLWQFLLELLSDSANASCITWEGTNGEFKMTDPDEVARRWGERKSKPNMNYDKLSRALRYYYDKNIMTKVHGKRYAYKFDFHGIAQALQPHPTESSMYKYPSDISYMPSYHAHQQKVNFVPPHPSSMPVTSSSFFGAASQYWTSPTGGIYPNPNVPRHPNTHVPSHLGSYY
The gist of the method:
(§1)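 Binding signal is given per hexamer as its read frequency for a factor divided by its frequency in the tag-only sample. GST-fused human transcription factors were expressed in yeast, captured on glutathione beads, barcoded with DNA and pooled with that sample, then incubated with 200 nmole of a 16-mer random double-stranded DNA library in Tris/NaCl/DTT/glycerol buffer for 30 min at room temperature. The pools were then washed, crosslinked, proximity-ligated, amplified by PCR and sequenced on an Illumina NextSeq500.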

Another experiment has as its target T2, ELK1 (Homo sapiens, UniProt P19419 1-428).
T2 sequence: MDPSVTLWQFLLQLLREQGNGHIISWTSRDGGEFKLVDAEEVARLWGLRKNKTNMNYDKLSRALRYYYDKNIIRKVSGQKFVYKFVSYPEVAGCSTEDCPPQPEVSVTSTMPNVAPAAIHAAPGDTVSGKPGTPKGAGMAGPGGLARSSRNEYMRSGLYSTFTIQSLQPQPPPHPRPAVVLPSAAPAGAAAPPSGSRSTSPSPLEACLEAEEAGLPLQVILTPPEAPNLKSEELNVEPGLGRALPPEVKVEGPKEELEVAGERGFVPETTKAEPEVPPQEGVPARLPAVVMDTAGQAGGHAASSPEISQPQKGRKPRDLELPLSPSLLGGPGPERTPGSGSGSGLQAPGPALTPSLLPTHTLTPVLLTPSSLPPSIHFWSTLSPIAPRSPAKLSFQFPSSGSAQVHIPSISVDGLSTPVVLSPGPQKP
A digest of the protocol:
as §1

In another experiment the target is T3, GABPA (Homo sapiens, UniProt Q06546 1-454).
T3 sequence: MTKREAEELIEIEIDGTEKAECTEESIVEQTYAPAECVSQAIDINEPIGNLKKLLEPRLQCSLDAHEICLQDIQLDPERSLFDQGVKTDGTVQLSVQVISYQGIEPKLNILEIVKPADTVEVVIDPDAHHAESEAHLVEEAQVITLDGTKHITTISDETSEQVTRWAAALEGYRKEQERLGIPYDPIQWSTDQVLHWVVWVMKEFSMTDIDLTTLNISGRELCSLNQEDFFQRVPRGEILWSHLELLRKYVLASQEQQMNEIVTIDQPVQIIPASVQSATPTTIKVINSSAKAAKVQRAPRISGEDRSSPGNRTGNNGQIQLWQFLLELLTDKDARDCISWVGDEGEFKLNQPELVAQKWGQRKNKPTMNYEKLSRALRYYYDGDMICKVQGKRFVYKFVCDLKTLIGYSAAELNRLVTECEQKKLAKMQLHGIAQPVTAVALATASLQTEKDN
The gist of the method:
as §1

Another experiment deals with T4, ERG (Homo sapiens, UniProt P11308 1-479).
T4 sequence: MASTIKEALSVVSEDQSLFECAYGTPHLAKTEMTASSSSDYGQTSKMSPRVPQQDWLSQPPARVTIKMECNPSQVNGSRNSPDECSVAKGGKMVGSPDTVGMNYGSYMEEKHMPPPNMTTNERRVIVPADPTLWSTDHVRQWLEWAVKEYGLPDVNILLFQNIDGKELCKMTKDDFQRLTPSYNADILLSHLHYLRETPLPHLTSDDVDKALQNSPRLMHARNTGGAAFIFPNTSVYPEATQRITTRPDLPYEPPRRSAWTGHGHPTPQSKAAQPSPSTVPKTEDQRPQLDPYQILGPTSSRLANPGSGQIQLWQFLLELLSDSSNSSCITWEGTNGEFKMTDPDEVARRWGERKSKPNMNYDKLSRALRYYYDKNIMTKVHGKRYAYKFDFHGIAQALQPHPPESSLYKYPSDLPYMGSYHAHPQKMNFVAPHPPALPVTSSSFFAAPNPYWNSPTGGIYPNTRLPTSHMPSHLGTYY
The gist of the method:
as §1

Another experiment deals with ELF1 (Homo sapiens, UniProt P32519 1-619). The gist of the method:
as §1

The target in the next experiment is T5, EHF (Homo sapiens, UniProt Q9NZC4 1-300).
T5 sequence: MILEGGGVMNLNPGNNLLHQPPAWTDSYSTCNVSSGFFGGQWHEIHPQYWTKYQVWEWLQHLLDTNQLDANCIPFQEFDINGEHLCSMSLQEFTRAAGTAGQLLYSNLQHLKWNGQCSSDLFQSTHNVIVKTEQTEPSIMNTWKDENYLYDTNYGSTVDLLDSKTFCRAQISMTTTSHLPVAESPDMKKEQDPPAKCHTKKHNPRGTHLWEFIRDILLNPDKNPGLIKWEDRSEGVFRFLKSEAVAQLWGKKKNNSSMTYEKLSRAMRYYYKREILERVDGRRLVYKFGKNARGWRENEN
A digest of the protocol: as §1

Another experiment concerns the target SPI1 (Homo sapiens, UniProt P17947 1-270). The gist of the method:
as §1

A further experiment addresses SPIB (Homo sapiens, UniProt Q01892 1-262). The gist of the method:
as §1

The next experiment deals with T6, ELK3 (Homo sapiens, UniProt P41970 1-407).
T6 sequence: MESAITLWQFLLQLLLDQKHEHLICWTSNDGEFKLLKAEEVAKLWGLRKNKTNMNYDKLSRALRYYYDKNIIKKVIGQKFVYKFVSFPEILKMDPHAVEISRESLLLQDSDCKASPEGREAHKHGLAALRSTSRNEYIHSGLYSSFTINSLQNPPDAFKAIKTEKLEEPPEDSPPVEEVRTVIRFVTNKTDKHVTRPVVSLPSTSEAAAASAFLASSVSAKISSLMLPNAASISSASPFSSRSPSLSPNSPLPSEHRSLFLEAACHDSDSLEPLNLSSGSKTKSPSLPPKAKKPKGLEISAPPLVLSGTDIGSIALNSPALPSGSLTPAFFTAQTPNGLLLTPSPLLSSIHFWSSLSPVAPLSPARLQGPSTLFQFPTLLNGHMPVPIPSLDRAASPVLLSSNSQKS
A digest of the protocol: as §1

In the next experiment the target is T7, FEV (Homo sapiens, UniProt Q99581 1-238).
T7 sequence: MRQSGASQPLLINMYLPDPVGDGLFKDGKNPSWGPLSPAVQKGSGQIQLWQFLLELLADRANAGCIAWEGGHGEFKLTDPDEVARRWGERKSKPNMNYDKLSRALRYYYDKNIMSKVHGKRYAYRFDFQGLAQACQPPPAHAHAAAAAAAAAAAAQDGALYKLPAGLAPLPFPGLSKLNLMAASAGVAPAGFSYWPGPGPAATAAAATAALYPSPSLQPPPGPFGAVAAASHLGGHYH
The gist of the method:
as §1

Another experiment has as its target ETV5 (Homo sapiens, UniProt P41161 1-510). The gist of the method:
as §1

The target of the next experiment is T8, SPIC (Homo sapiens, UniProt Q8N5J4 1-248).
T8 sequence: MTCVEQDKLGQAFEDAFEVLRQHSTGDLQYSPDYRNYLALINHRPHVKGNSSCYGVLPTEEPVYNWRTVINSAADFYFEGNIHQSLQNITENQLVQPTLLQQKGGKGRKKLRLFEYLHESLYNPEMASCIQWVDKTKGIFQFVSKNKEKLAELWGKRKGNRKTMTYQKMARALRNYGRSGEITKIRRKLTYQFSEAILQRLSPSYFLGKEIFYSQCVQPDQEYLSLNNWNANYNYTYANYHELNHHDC
The gist of the method:
as §1

A further experiment addresses ELF4 (Homo sapiens, UniProt Q99607 1-663). A digest of the protocol: as §1
A further experiment has as its target T9, ELK4 (Homo sapiens, UniProt P28324-2 1-405).
T9 sequence: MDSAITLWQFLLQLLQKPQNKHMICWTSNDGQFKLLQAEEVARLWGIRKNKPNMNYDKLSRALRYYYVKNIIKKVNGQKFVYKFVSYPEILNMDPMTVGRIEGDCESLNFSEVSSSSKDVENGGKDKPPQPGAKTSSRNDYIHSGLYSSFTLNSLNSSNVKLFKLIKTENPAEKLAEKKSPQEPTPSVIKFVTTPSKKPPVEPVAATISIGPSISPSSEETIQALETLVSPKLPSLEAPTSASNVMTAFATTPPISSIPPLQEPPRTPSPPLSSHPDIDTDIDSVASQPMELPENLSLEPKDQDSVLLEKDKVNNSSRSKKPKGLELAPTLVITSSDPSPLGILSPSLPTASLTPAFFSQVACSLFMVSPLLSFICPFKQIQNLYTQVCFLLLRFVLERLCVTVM
The gist of the method: as §1

A further experiment concerns the target T10, ETV2 (Homo sapiens, UniProt O00321 1-342).
T10 sequence: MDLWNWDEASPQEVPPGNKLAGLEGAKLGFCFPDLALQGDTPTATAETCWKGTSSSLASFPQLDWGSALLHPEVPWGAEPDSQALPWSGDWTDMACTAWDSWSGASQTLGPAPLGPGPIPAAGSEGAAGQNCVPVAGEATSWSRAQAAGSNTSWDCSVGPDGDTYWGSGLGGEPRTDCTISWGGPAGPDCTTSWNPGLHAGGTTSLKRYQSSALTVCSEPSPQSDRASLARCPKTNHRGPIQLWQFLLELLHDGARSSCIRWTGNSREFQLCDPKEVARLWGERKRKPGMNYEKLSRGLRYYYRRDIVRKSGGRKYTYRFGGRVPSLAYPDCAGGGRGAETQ
The gist of the method:
as §1

The target of a further experiment is T11, ELF3 (Homo sapiens, UniProt P78545 1-371).
T11 sequence: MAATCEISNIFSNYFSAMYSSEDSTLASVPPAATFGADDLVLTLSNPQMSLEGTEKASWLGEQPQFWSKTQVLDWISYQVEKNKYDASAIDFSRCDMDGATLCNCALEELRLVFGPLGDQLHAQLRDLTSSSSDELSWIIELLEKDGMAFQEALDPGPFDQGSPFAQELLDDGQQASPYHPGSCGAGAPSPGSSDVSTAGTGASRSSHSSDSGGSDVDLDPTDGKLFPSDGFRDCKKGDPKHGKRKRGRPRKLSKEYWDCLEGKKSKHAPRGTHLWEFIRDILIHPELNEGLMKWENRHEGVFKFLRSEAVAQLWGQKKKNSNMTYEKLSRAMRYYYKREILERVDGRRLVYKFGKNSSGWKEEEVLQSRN
A digest of the protocol:
as §1

In a further experiment the target is CRX (Homo sapiens, UniProt O43186 1-299). The gist of the method:
as §1

The next experiment has as its target ETV1 (Homo sapiens, UniProt P50549 1-477). A digest of the protocol: as §1

ELF1, sequence (P32519 whole entry): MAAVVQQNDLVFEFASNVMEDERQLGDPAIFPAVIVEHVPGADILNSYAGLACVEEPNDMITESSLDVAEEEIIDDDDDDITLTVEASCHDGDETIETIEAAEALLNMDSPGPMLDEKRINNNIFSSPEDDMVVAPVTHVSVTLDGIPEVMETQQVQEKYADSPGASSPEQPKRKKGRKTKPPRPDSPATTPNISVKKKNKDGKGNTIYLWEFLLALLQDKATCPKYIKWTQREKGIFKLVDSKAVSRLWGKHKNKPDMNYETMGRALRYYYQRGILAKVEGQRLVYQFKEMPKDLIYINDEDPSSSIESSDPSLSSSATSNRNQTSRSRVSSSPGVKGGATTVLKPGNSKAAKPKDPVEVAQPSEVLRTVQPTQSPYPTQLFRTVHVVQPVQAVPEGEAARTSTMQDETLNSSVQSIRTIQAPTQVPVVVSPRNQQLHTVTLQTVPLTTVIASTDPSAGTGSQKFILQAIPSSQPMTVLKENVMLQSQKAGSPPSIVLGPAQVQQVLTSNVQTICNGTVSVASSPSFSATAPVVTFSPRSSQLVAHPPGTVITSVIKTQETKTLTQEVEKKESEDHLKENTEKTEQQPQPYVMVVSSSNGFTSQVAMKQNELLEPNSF
ETV5, sequence (P41161 whole entry): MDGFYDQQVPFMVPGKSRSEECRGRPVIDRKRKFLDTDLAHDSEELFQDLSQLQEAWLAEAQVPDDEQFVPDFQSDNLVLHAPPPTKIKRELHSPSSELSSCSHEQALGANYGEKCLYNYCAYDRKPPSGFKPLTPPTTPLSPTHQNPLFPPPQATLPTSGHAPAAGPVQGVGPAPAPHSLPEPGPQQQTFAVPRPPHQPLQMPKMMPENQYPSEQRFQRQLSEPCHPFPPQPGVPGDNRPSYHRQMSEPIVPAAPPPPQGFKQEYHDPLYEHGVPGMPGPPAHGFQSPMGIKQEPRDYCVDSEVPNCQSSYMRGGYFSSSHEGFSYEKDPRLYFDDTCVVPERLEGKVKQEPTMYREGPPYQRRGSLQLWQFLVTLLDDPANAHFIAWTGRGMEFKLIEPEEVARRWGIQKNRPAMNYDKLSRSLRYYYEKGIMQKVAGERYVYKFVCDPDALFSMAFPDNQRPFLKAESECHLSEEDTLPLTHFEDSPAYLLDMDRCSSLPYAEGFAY
ETV1, sequence (P50549 whole entry): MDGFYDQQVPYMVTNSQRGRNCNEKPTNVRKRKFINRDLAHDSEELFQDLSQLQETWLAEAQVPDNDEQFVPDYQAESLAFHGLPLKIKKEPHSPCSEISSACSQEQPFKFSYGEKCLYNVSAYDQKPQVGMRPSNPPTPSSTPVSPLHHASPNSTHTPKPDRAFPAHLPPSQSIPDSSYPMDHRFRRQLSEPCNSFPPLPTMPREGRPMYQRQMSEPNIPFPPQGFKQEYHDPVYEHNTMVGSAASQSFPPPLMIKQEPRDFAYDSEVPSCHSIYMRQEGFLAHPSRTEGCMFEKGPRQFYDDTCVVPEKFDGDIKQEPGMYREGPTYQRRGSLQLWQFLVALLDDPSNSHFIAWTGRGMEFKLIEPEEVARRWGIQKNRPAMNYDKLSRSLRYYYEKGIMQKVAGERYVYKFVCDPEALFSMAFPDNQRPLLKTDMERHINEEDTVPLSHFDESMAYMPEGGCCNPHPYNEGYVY
SPIB, sequence (Q01892 whole entry): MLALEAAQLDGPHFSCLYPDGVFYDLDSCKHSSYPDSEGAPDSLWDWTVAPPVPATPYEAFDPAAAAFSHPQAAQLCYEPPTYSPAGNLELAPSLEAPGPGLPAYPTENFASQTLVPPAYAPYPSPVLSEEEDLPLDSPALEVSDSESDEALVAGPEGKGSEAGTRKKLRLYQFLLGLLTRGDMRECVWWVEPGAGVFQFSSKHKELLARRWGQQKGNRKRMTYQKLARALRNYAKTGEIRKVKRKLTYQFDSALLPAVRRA
ELF4, sequence (Q99607 whole entry): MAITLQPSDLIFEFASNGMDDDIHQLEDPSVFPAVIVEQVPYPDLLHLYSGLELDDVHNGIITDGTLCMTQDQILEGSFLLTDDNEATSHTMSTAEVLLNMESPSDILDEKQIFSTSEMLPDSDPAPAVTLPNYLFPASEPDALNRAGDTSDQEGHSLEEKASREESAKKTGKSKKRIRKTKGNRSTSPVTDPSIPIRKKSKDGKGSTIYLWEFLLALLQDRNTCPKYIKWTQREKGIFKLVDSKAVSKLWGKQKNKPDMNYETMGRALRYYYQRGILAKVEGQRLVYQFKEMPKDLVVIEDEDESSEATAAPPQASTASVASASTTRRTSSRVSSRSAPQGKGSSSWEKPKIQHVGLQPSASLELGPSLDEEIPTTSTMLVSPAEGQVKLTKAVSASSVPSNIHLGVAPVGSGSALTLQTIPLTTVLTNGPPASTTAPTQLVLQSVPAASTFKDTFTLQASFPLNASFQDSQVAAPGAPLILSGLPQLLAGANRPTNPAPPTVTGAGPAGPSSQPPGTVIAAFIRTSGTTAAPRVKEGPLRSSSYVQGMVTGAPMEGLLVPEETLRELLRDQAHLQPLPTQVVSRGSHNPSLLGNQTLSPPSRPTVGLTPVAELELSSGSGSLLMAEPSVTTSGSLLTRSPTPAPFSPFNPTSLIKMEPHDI
CRX, sequence (O43186 whole entry): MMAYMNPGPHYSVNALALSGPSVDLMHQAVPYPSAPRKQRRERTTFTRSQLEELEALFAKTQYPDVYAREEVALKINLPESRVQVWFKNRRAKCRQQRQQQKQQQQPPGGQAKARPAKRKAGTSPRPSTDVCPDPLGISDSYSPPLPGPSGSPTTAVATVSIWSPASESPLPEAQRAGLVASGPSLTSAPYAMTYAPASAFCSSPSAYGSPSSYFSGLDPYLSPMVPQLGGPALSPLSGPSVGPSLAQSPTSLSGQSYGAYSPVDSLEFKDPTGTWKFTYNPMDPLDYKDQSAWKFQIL

As for GATATC, the binding signal is 1.55 fold enrichment (6-mer frequency, TF over GST control) with FLI1; 1.6 fold enrichment (6-mer frequency, TF over GST control) with ELK1; 1.37 fold enrichment (6-mer frequency, TF over GST control) in the experiment with GABPA; 1.9 fold enrichment (6-mer frequency, TF over GST control) in the experiment with ERG; 1.46 fold enrichment (6-mer frequency, TF over GST control) in the experiment with ELF1; 1.44 fold enrichment (6-mer frequency, TF over GST control) with EHF. Moreover, the binding signal in the experiment with SPI1 was 1.4 fold enrichment (6-mer frequency, TF over GST control); in the experiment with SPIB it was 1.58 fold enrichment (6-mer frequency, TF over GST control); in the experiment with ELK3, 1.51 fold enrichment (6-mer frequency, TF over GST control); with FEV, 4.01 fold enrichment (6-mer frequency, TF over GST control); with ETV5, 1.6 fold enrichment (6-mer frequency, TF over GST control); with SPIC, 1.41 fold enrichment (6-mer frequency, TF over GST control). Moreover, the binding signal is 1.34 fold enrichment (6-mer frequency, TF over GST control) with ELF4; 1.49 fold enrichment (6-mer frequency, TF over GST control) in the experiment with ELK4; 1.51 fold enrichment (6-mer frequency, TF over GST control) with ETV2; 1.59 fold enrichment (6-mer frequency, TF over GST control) in the experiment with ELF3; 1.02 fold enrichment (6-mer frequency, TF over GST control) with CRX; 1.51 fold enrichment (6-mer frequency, TF over GST control) with ETV1.
On to GCCTCC, for which the binding signal with FLI1 was 1.29 fold enrichment (6-mer frequency, TF over GST control); in the experiment with ELK1, 1.34 fold enrichment (6-mer frequency, TF over GST control); with GABPA, 1.23 fold enrichment (6-mer frequency, TF over GST control); in the experiment with ERG it was 1.33 fold enrichment (6-mer frequency, TF over GST control); with ELF1, 1.27 fold enrichment (6-mer frequency, TF over GST control); with EHF it was 1.31 fold enrichment (6-mer frequency, TF over GST control). In addition, the binding signal with SPI1 was 1.38 fold enrichment (6-mer frequency, TF over GST control); in the experiment with SPIB, 1.29 fold enrichment (6-mer frequency, TF over GST control); with ELK3 it was 1.33 fold enrichment (6-mer frequency, TF over GST control); with FEV, 1.32 fold enrichment (6-mer frequency, TF over GST control); with ETV5, 1.31 fold enrichment (6-mer frequency, TF over GST control); in the experiment with SPIC, 1.38 fold enrichment (6-mer frequency, TF over GST control). The binding signal was 1.34 fold enrichment (6-mer frequency, TF over GST control) in the experiment with ELF4; 1.22 fold enrichment (6-mer frequency, TF over GST control) with ELK4; 1.29 fold enrichment (6-mer frequency, TF over GST control) in the experiment with ETV2; 1.24 fold enrichment (6-mer frequency, TF over GST control) in the experiment with ELF3; 1.03 fold enrichment (6-mer frequency, TF over GST control) with CRX; 1.25 fold enrichment (6-mer frequency, TF over GST control) with ETV1.
